Results on 21 compounds are retold here after PubChem BioAssay (NCI).

Structures are written as SMILES. The panel holds about 79,000 compounds, 15% with a hit somewhere; the sample as a whole holds those more often. A number with no mark means an inactive call. The source made the active and inactive calls. Rule as the data show it: active = growth inhibition above about 70%; inactive = the rest.

Assay [1] is described as follows: NCI Yeast Anticancer Drug Screen. Data for the rad50 strain (AID 155).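 Also: 0% = growth of vehicle-only cultures of the same strain.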 The settings on record: S. cerevisiae rad50 strain growth inhibition; at 50.0 µM; stronger effect = higher value. The gist of the method:
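Relative growth inhibition (compound vs vehicle) was measured in yeast with a defined repair-gene alteration.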

Assay [2] in a line: NCI Yeast Anticancer Drug Screen. Data for the mec2-1 strain (AID 157). The following applies: S. cerevisiae mec2-1 strain, at 50.0 µM, stronger effect = higher value. The gist of the method: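 Mutant yeast (mec2-1) grown with compound; growth inhibition relative to vehicle control reported.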
A short description of assay [3]: NCI Yeast Anticancer Drug Screen. Data for the sgs1 mgt1 strain (AID 161).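 Also: 0% = growth of cultures given vehicle only.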 The following applies: S. cerevisiae sgs1 mgt1 strain, at 50.0 µM, stronger effect = higher value. The gist of the method: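 Growth of a repair-deficient yeast mutant was monitored after compound treatment and expressed as inhibition relative to vehicle-treated cultures.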
The nature of assay [4]: NCI Yeast Anticancer Drug Screen. Data for the cln2 rad14 strain (AID 165).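 Also: 0% = growth equal to vehicle treated cultures.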 The following applies: S. cerevisiae cln2 rad14 strain, at 50.0 µM, stronger effect = higher value. The gist of the method:
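Readout is yeast growth inhibition versus vehicle-treated controls, using a strain with cln2 and rad14 alterations exposed to compound.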

Assay [5] in a line: NCI Yeast Anticancer Drug Screen. Data for the bub3 strain (AID 167). The following applies: S. cerevisiae bub3 mutant strain, at 50.0 µM, stronger effect = higher value. The gist of the method: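 Screening used yeast with an engineered genetic alteration affecting cell cycle control. Compound-exposed cultures were compared with vehicle cultures, and reduced growth was taken as inhibition.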

A short description of assay [6]: NCI Yeast Anticancer Drug Screen. Data for the mlh1 rad18 strain (AID 175). The settings on record: S. cerevisiae mlh1 rad18 strain growth inhibition; at 50.0 µM; stronger effect = higher value. The gist of the method:
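Genetically defined yeast (DNA repair-deficient) exposed to compounds; growth inhibition determined relative to vehicle.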

Take `O=C1OC2C3c4ccccc4C(c4c3ccc3ccccc43)C2O1` (stereo unspecified): the growth inhibition in assay [1] is 10.1%; in assay [2], 10.9%; in assay [3], 19.8%; in assay [4], 19.7%; in assay [5], 24.1%; in assay [6] it was 29.2%.
For the compound `Cc1cn(CC(O)c2cc3ccccc3[nH]2)c(=O)[nH]c1=O` (stereo unspecified), the growth inhibition is 9.7% in assay [1]; 13.6% in assay [2]; -0.1% in assay [3]; 12.1% in assay [4]; 9.65% in assay [5]; 7.15% in assay [6].
Turning to `CC(C)(C)c1ccc(Oc2nc(Oc3ccc(C(C)(C)C)cc3)nc(Oc3ccc(C(C)(C)C)cc3)n2)cc1`, the growth inhibition in assay [1] was 19.6%; in assay [2] it was 10.8%; in assay [3], 10.6%; in assay [4] it was 3.8%; in assay [5] it was -1.85%; in assay [6], 11.2%.
For `CCB1OC2C(COC(C)=O)OC(OC(C)=O)C2O1` (stereo unspecified), the growth inhibition in assay [1] is -7.4%; in assay [2] it was -9.6%; in assay [3], -9.55%; in assay [4], -9.25%; in assay [5] it was -6.9%; in assay [6], -10.1%.
Turning to `COc1ccc(C(=O)Nc2ccccc2CCC2CCCCN2C)cc1` (stereo unspecified), the growth inhibition in assay [1] is 29.2%; in assay [2], 3%; in assay [3], 10.3%; in assay [4], 22.4%; in assay [5], 1.15%; in assay [6] it was 19%.
As to `COc1ccc(C)cc1NS(=O)(=O)c1ccccc1`, the growth inhibition in assay [1] was -7.45%; in assay [2], -33.4%; in assay [3] it was -8.2%; in assay [4] it was -12.5%; in assay [5] it was -9.65%; in assay [6], 10.4%.
On to `COc1ccc2nc3cc(Cl)ccc3c(NCCCC3CCCN4CCCCC34)c2c1` (stereo unspecified), for which the growth inhibition in assay [1] is 50%; in assay [2], 40.5%; in assay [3], 2%; in assay [4], 6.15%; in assay [5], 11.7%; in assay [6] it was 38.4%.
Consider `Nc1c(Br)cc2c(c1Br)C(=O)c1ccccc1-2`, for which the growth inhibition in assay [1] was 3.95%; in assay [2] it was 8.8%; in assay [3] it was 23.6%; in assay [4], 8.8%; in assay [5] it was 15.2%; in assay [6] it was -0.05%.
With `O=S(=O)(c1ccccc1)c1ccc(CI)cc1`, the growth inhibition in assay [1] is 15.8%; in assay [2], 19.9%; in assay [3], 5.05%; in assay [4], 17.4%; in assay [5], 13.7%; in assay [6] it was 9.05%.
For the compound `NCCCCCCNCc1cccc2ccccc12`, the growth inhibition is -9.85% in assay [1]; -13.1% in assay [2]; -9.7% in assay [3]; 6.05% in assay [4]; -10.3% in assay [5]; -31.4% in assay [6].
For `COCCCCCOC`, the growth inhibition in assay [1] is 5.55%; in assay [2], -14.8%; in assay [3] it was -3.4%; in assay [4], 6.6%; in assay [5], 12.3%; in assay [6], 1.55%.
As for `CCCCN(CCCC)CC(O)c1cc(-c2ccc(Cl)c(Cl)c2)nc2c(Cl)cc(Cl)cc12` (stereo unspecified), the growth inhibition was 28.3% in assay [1]; 31.1% in assay [2]; -15.7% in assay [3]; 11.6% in assay [4]; -15.5% in assay [5]; -11.8% in assay [6].
With `O=c1[nH]cc(CNc2ccccc2)c(=O)[nH]1`, the growth inhibition was -5.5% in assay [1]; 4.75% in assay [2]; -9.45% in assay [3]; -27.8% in assay [4]; -18.2% in assay [5]; 8.5% in assay [6].
Turning to `OC1(c2ccccc2)C(c2ccccc2)=C(c2ccccc2)C(c2ccc(CCCCCCCCc3ccc(C4=C(c5ccccc5)C(O)(c5ccccc5)C(c5ccccc5)=C4c4ccccc4)cc3)cc2)=C1c1ccccc1` (stereo unspecified), the growth inhibition in assay [1] was -20.4%; in assay [2], -3.95%; in assay [3] it was -7.5%; in assay [4] it was -28.1%; in assay [5], -23.6%; in assay [6], -9.15%.
As to `CC(CS(=O)(=O)Cc1ccccc1)C(N)=O` (stereo unspecified), the growth inhibition in assay [1] was -4.8%; in assay [2], 38.1%; in assay [3] it was 14.3%; in assay [4], 30.1%; in assay [5], -9.95%; in assay [6], -17.1%.
As for `Nc1nnnn1C(=O)NCCCl`, the growth inhibition is -6.55% in assay [1]; 0.6% in assay [2]; -6.45% in assay [3]; -24.8% in assay [4]; -20.4% in assay [5]; -5.25% in assay [6].
As to `Oc1ccc2ccc(O)cc2c1`, the growth inhibition is 21.4% in assay [1]; 21.6% in assay [2]; 10.4% in assay [3]; 12.2% in assay [4]; 11.8% in assay [5]; 5.4% in assay [6].
`O=C(Nc1nc(C23CC4CC(CC(C4)C2)C3)cs1)c1cc2cc(Br)cc(Br)c2oc1=O`: the growth inhibition was -8.75% in assay [1]; -13.8% in assay [2]; 23.3% in assay [3]; 19.9% in assay [4]; -12.8% in assay [5]; -8.4% in assay [6].
As to `COc1ccccc1NC(=O)Nc1ccc(Nc2ccccc2)cc1`, the growth inhibition was 92.7% (active) in assay [1]; 94.2% (active) in assay [2]; 92.2% (active) in assay [3]; 90.3% (active) in assay [4]; 92.2% (active) in assay [5]; 92.7% (active) in assay [6].
For the compound `CCOC(=O)C(Cc1ccc(O)cc1)NC(=O)C(CSC(c1ccccc1)(c1ccccc1)c1ccccc1)NC(c1ccccc1)(c1ccccc1)c1ccccc1` (stereo unspecified), the growth inhibition in assay [1] was 4.85%; in assay [2], 0.8%; in assay [3], -14.8%; in assay [4] it was -1.65%; in assay [5], -5.05%; in assay [6], 9.55%.
As for `CNS(=O)(=O)c1ccc(Br)cc1`, the growth inhibition is -15.9% in assay [1]; -24.6% in assay [2]; -9.85% in assay [3]; -14.2% in assay [4]; 3.35% in assay [5]; -12.4% in assay [6].
